“And” between values parts separate entries of the source, which are not always exact repeats. Equal values may be shown once. Where a name gives a salt, the structure may show the parent alone.
How the values were obtained:
Test in all cases: cell viability relative to vehicle control; higher = less cytotoxic
Details in all cases: 10 µM
[1] = test system: K562
Summary of the method: (§1)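 CRISPR-edited SRSF2 P95 mutant and isogenic wild-type clones of four leukaemia lines were screened against Selleck bioactive, kinase and epigenetic probe libraries, with identity-inconsistent compounds removed. Compounds were acoustically dispensed into 384-well plates at a single 10 µM dose, with 2000 cells in 50 µL medium per well. After 48 h, supernatant was removed and CellTiter-Glo luminescence was read. Viability was expressed as percent of the on-plate DMSO vehicle control, analysed in Genedata Screener.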

[2] = test system: MARIMO
Summary of the method: as §1

[3] = test system: MOLM14
Summary of the method: as §1

[4] = test system: OCI-AML2
Summary of the method: as §1

| Structure (SMILES) | cell viability ([1]; SRSF2 genotype: SRSF2 P95H/wt) | cell viability ([1]; SRSF2 genotype: SRSF2 wt/wt) | cell viability ([2]; SRSF2 genotype: SRSF2 P95H/wt) | cell viability ([2]; SRSF2 genotype: SRSF2 wt/wt) | cell viability ([3]; SRSF2 genotype: SRSF2 P95H/wt) | cell viability ([3]; SRSF2 genotype: SRSF2 wt/wt) | cell viability ([4]; SRSF2 genotype: P95H/wt) | cell viability ([4]; SRSF2 genotype: wt/wt) |
| --- | --- | --- | --- | --- | --- | --- | --- | --- |
| CC(C)n1nc(-c2ccc(NC(=O)Nc3cc(C(F)(F)F)ccc3F)cc2)c2c(N)ncnc21 | 26.5% and 30.8% | 19% | 8.66% | 4.51% | 1.98% | 0.7% | 2.08% | 8.47% |
| O=C[C@H](O)[C@@H](O)[C@H](O)CO [Xylose] | 95% and 93.8% | 96% | 90.4% | 96.1% | 91.8% | 95.2% | 103% | 88.2% |
| O=C(/C=C/n1cnc(-c2cc(C(F)(F)F)cc(C(F)(F)F)c2)n1)N1CC(F)(F)C1 | 27.6% and 15.9% | 11.8% | 35.7% | 36.6% | 2.44% | 1.55% | 1.41% | 2.6% |
| CC1(C)CC[C@]2(C(=O)O)CC[C@]3(CO)C(=CC[C@@H]4[C@@]5(C)C[C@H](O)[C@H](O[C@@H]6O[C@H](CO)[C@@H](O)[C@H](O)[C@H]6O)[C@@](C)(C(=O)O)[C@@H]5CC[C@]43C)[C@@H]2C1 [Tenuifolin] | 102% and 96.9% | 105% | 104% | 112% | 99.4% | 108% | 102% | 103% |
| N[C@@H](CSCCB(O)O)C(=O)O [BEC Hydrochloride] | 105% and 101% | 96.8% | 99.4% | 114% | 101% | 104% | 109% | 111% |
| OCc1ccc(-c2ccc(-c3ccc(CO)s3)o2)s1 | 56.7% and 54.9% | 7.66% | 63.2% | 66% | 11.3% | 8.82% | 9.11% | 18.3% |
| COCC(=O)Nc1cc(Sc2ccccc2)ccc1N=C(NC(=O)OC)NC(=O)OC [Febantel] | 98.1% and 91.8% | 97.1% | 98.9% | 107% | 97.9% | 110% | 98.3% | 102% |
| COc1cc(OC)c(NC(=O)Nc2cc(C)on2)cc1Cl | 91.9% and 83.8% | 85.7% | 86.4% | 86.6% | 61.3% | 74.5% | 73.4% | 74.3% |
| CCCCCCCC/C=C\CCCCCCCC(=O)OCC [Ethyl Oleate] | 101% and 94.1% | 97.8% | 86.5% | 100% | 92.3% | 95% | 88.7% | 93.7% |
| CC(C)[C@H]1C(=O)N[C@@H](CCCNC(=N)N)C(=O)NCC(=O)N[C@@H](CC(=O)O)C(=O)N[C@H](Cc2ccccc2)C(=O)N1C [Cilengitide trifluoroacetate] | 98.5% and 105% | 101% | 102% | 99.1% | 103% | 99.5% | 104% | 109% |
| NS(=O)(=O)c1ccccc1 [Benzenesulfonamide] | 100% and 106% | 109% | 97.9% | 109% | 96.5% | 106% | 107% | 91.7% |
| COc1nc(C)nc(Cl)c1NC1=NCCN1 [Moxonidine] | 101% and 86.7% | 84.3% | 87.2% | 95.5% | 89.9% | 94.8% | 97.5% | 89.6% |
| Cc1ccc(-n2[nH]c(C)c(N=Nc3cccc(-c4cccc(C(=O)O)c4)c3O)c2=O)cc1C [Eltrombopag] | 77.1% and 80.1% | 74.4% | 62.2% | 71.6% | 77% | 74.6% | 68.8% | 70.1% |
| CCS(=O)(=O)Nc1ccc(Oc2ccc(F)cc2F)c(-c2cn(C)c(=O)c3[nH]ccc23)c1 [ABBV-075 (Mivebresib)] | 20.9% and 13.8% | 33.2% | 7.17% | 9.37% | 1.9% | 1.8% | 7.64% | 13.5% |
| O=C(O)c1c[nH]c2cc(Cl)c(-c3ccc(C4(O)CCC4)cc3)cc12 | 91.2% and 101% | 95.2% | 92.8% | 115% | 106% | 102% | 86.5% | 96.9% |
| COc1ccc2[nH]cc(CCNC(C)=O)c2c1 [Melatonin] | 104% and 109% | 100% | 109% | 101% | 103% | 105% | 118% | 103% |
| CCN(C(=O)c1c(O)c2c(Cl)cccc2n(C)c1=O)c1ccccc1 | 98.8% and 96.5% | 96.4% | 92.4% | 99.1% | 84.1% | 93.4% | 87.9% | 99.8% |
| COc1cc(Nc2c(C#N)cnc3cc(OCCCN4CCN(C)CC4)c(OC)cc23)c(Cl)cc1Cl [Bosutinib (SKI-606)] | 2.19% and 3.5% | 3.73% | 38.5% | 37.6% | 7.61% | 11.1% | 1.53% | 7.73% |
| N[C@@H](CSC(c1ccccc1)(c1ccccc1)c1ccccc1)C(=O)O | 43.2% and 34.9% | 34.4% | 7.81% | 4.29% | 8.53% | 2.73% | 7.71% | 11.8% |
| CO/N=C(\C(=O)N[C@@H]1C(=O)N2C(C(=O)O)=C(CSc3nnnn3C)CS[C@H]12)c1csc(N)n1 [Cefmenoxime hydrochloride] | 96.7% and 90.3% | 100% | 98.4% | 97.1% | 99.7% | 98.8% | 97.2% | 101% |
| CCc1nc(N)nc(N)c1-c1ccc(Cl)cc1 [Pyrimethamine] | 73.7% and 96.8% | 36.4% | 95.2% | 99.7% | 102% | 92.3% | 107% | 102% |
| Cc1cc(O)c2c(c1)C(=O)c1cc(O)cc(O)c1C2=O [Emodin] | 85.5% and 86.8% | 90.4% | 90.9% | 100% | 109% | 107% | 89.1% | 83.7% |

| Structure (SMILES) | cell viability ([1]; SRSF2 genotype: SRSF2 P95H/wt) | cell viability ([1]; SRSF2 genotype: SRSF2 wt/wt) | cell viability ([2]; SRSF2 genotype: SRSF2 P95H/wt) | cell viability ([2]; SRSF2 genotype: SRSF2 wt/wt) | cell viability ([3]; SRSF2 genotype: SRSF2 P95H/wt) | cell viability ([3]; SRSF2 genotype: SRSF2 wt/wt) | cell viability ([4]; SRSF2 genotype: P95H/wt) | cell viability ([4]; SRSF2 genotype: wt/wt) |
| --- | --- | --- | --- | --- | --- | --- | --- | --- |
| CC1(C)CC(=O)c2c(C(F)(F)F)nn(-c3ccc(C(N)=O)c(N[C@H]4CC[C@H](O)CC4)c3)c2C1 | 23.7% and 29.5% | 27.1% | 30.9% | 25.9% | 3.24% | 4.55% | 13.9% | 21.4% |
| Cc1cnc(Nc2ccc(F)cc2Cl)nc1-c1c[nH]c(C(=O)NC(CO)c2cccc(Cl)c2)c1 (stereo not given) | 60.8% and 83.2% | 72.9% | 44.9% | 46% | 58.5% | 48.1% | 47.4% | 47.7% |
| C[C@]12CC[C@H](O)CC1=CC[C@@H]1[C@@H]2CC[C@]2(C)C(n3cnc4ccccc43)=CC[C@@H]12 [Galeterone (TOK-001)] | 83% and 93.4% | 95.7% | 77.5% | 81.9% | 88.2% | 97.8% | 80.3% | 80.1% |
| CC(=O)O[C@]1(C(C)=O)CC[C@H]2[C@@H]3C=C(Cl)C4=CC(=O)[C@@H]5C[C@@H]5[C@]4(C)[C@H]3CC[C@@]21C [Cyproterone acetate] | 87.2% and 85.8% | 84.7% | 66.1% | 71.6% | 86.2% | 93.3% | 75% | 77.4% |
| COC(=O)N[C@H](C(=O)N1CC2(CC2)C[C@H]1c1nc(-c2ccc3c(c2)C(F)(F)c2cc(-c4ccc5[nH]c([C@@H]6[C@H]7CC[C@H](C7)N6C(=O)[C@@H](NC(=O)OC)C(C)C)nc5c4)ccc2-3)c[nH]1)C(C)C [Ledipasvir (GS5885)] | 84.9% and 87.8% | 84.3% | 86.4% | 90.2% | 73.7% | 84.3% | 87.9% | 91.8% |
| CCCc1nc(C(C)(C)O)c(C(=O)OCc2oc(=O)oc2C)n1Cc1ccc(-c2ccccc2-c2nnn[nH]2)cc1 [Olmesartan medoxomil (Benicar)] | 105% and 103% | 106% | 109% | 111% | 97.2% | 104% | 104% | 106% |
| O=C(NCCO)c1cccc(-c2cc(Nc3ccc(OC(F)(F)F)cc3)ncn2)c1 | 12.1% and 23% | 20.1% | 69.5% | 76.6% | 93.2% | 91.3% | 65% | 72.3% |
| Cc1ccc(-c2csc(NC(=O)c3ccccc3)n2)c(C)c1 | 80.3% and 83.3% | 81.5% | 76.2% | 81% | 94.1% | 92.7% | 63.8% | 66.8% |
| OCCOCCN1CCN(C(c2ccccc2)c2ccc(Cl)cc2)CC1 (stereo not given) [Hydroxyzine 2HCl] | 90.8% and 99.8% | 96.4% | 85.2% | 88.6% | 86.6% | 95% | 95.4% | 86.1% |
| CCOC(=O)C1=C(COCCN)NC(C)=C(C(=O)OC)C1c1ccccc1Cl (stereo not given) [Amlodipine (Norvasc)] | 83% and 92.4% | 84.4% | 73.8% | 78.3% | 53.3% | 62.5% | 38.9% | 50% |
| COc1c(-c2ccc3cc(NS(C)(=O)=O)ccc3c2)cc(-n2ccc(=O)[nH]c2=O)cc1C(C)(C)C [S5402 Dasabuvir(ABT-333).cdx] | 84% and 86.8% | 80.6% | 82% | 89.6% | 88.3% | 97.3% | 90.5% | 90.5% |
| CCCC(C)NC(=O)c1ccc(Cl)c(Cl)c1 (stereo not given) | 101% and 97.6% | 105% | 90.5% | 96.2% | 112% | 103% | 96% | 96.8% |
| NCCOc1ccc(Cl)cc1C(=O)Nc1ccc([N+](=O)[O-])cc1Cl | 29.7% and 24.1% | 23.4% | 35.4% | 37.5% | 21.3% | 14.6% | 4.88% | 14.7% |
| O=C(O)c1cc(O)cc(Cl)c1 [3-chloro-5-hydroxybenzoic Acid] | 104% and 101% | 103% | 96.3% | 95.1% | 105% | 107% | 96.9% | 109% |
| CC(C)Oc1ccc(-c2nc(-c3cccc4c3CC[C@@H]4NCCO)no2)cc1C#N [Ozanimod (RPC1063)] | 34% and 30.5% | 30.6% | 27.3% | 32.2% | 38.6% | 40.5% | 29% | 34.4% |
| C[C@@H](NCCCc1cccc(C(F)(F)F)c1)c1cccc2ccccc12 [AMG-073 HCl (Cinacalcet hydrochloride)] | 21.9% and 38.4% | 19.4% | 57.1% | 50.4% | 27% | 24.2% | 1.48% | 10.2% |
| CCOC(=O)/C=C/c1ccc(O)c(OC)c1 [Ethyl ferulate] | 98% and 104% | 104% | 92% | 107% | 98% | 101% | 112% | 108% |
| CN(c1ncccc1CNc1nc(Nc2ccc3c(c2)CC(=O)N3)ncc1C(F)(F)F)S(C)(=O)=O | – | 27.9% and 21.1% | 10.2% and 11.6% | 3.77% and 4.68% | 0.98% and 1.3% | 0.43% and 0.45% | 1.6% and 2.15% | 13% and 13.3% |
| CCn1cc(-c2ccnc3[nH]c(-c4cccc(CN(C)C)c4)cc23)c(-c2ccc(NC(=O)N(C)C)cc2)n1 | 36.2% and 51.2% | 45.9% | 30.3% | 27% | 1.95% | 2.96% | 1.06% | 7.2% |
| Cc1ccc(CNc2ncnc3ccc(-c4ccc(CO)o4)cc23)o1 | 97.3% and 96.8% | 101% | 90% | 95.8% | 81.7% | 94.2% | 77.5% | 84.3% |
| Cc1cccc(C)c1OCC(=O)N[C@@H](Cc1ccccc1)[C@@H](O)C[C@H](Cc1ccccc1)NC(=O)[C@H](C(C)C)N1CCCNC1=O [Lopinavir (ABT-378)] | 85.5% and 94.8% | 86.7% | 97.4% | 98.2% | 92.2% | 102% | 97.3% | 92.2% |
| O=c1cc(-c2ccc(O)c(O)c2O)oc2ccccc12 | – | 69.2% | 98.5% | 87.9% | 81.8% | 68.4% | 108% | 105% |

Reference: the supplement of paper PMC10981050
